According to PubChem BioAssay AID492998 (Southern Research Specialized Biocontainment Screening …, 2010):
The campaign covered roughly 2,300 compounds. About 550 (24%) were called active. A selection follows. Entries with a potency or affinity are not part of this list. Unmarked numbers belong to inactive results. The rule behind the calls is not given here.

Experiment: Vero E6 cell cytotoxicity, dose response, cytotoxicity control for non-replicating M. tuberculosis project, secondary assay (AID 492998);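 note: 100% = vehicle-treated cells and 0% = background wells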
Details: series mostly up to 20 µM; viability: at the top concentration

Row | Compound | viability [%]
1 | O=C(NCc1cccs1)c1ccc([N+](=O)[O-])cc1 | 106
2 | CC(=O)Nc1ccc(NC(=O)c2cc([N+](=O)[O-])cc([N+](=O)[O-])c2)cc1 | 83.2
3 | COc1ccc2cc(C(=O)NCc3ccccc3)c(=O)oc2c1 | 108
4 | CC(C)OC(=O)c1cc(C(=O)c2cc(Cl)ccc2O)coc1=N | 109
5 | O=C(NNc1ccc([N+](=O)[O-])cc1)C1CC1c1ccccc1 (stereo not drawn) | 100
6 | CC(C)(C)c1ccc(OCCC(=O)OCC(=O)NC2CC2)cc1 | 108
7 | O=C(Oc1ccc(F)cc1)c1ccc2c(=O)n3c(nc2c1)CCC3 | 98.7
8 | COC(=O)c1ccc(N2CCN(CCNC(=O)Nc3ccc(OC)cc3)CC2)cc1 | 110
9 | C#CCSc1nnc(-c2ccc(C)cc2)o1 | 97.5
10 | C#CCSc1nnc(-c2ccc(O)cc2)o1 | 103
11 | Cc1cc(Cl)ccc1N(CC(=O)NCc1ccccc1)S(C)(=O)=O | 108
12 | CCCCn1nnc(NC(=O)COc2ccc(Cl)c(C)c2)n1 | 107
13 | N#Cc1ccc(COC(=O)CCc2c[nH]c3ccccc23)cc1 | 98
14 | O=C(COC(=O)CCc1c[nH]c2ccccc12)NCc1ccc2c(c1)OCO2 | 106
15 | O=C(COC(=O)CCc1c[nH]c2ccccc12)NCc1ccc(Cl)cc1 | 96.6
16 | COc1ccc(OC(=O)CCc2c[nH]c3ccccc23)cc1 | 89.6
17 | C=Cc1cccc(NC(=O)COc2ccccc2)c1 | 95.2

Row | Compound | viability [%]
18 | COc1ccc(Cc2nnc(SCc3ccc([N+](=O)[O-])cc3)o2)cc1 | 90.6
19 | Cc1[nH]nc2c1C(c1ccc(-c3ccc(Cl)cc3)o1)C(C#N)=C(N)O2 (stereo not drawn) | 85.1
20 | O=C1/C(=C/c2ccco2)CCC1C1CCCC1 (stereo not drawn) | 99.2
21 | CC(NC(=O)COc1ccccc1F)C1CC2CCC1C2 (stereo not drawn) | 93.9
22 | CCOC(=O)c1ccc(NC(=O)CCSCCc2ccccn2)cc1 | 102
23 | CCOc1ccc(-c2nc3ccccc3c(=O)o2)cc1 | 87
24 | CCOC(=O)N1CCC(NS(=O)(=O)c2cc3c(cc2Cl)NC(=O)CO3)CC1 | 106
25 | CCCNC(=O)N1CCC(c2ccc3c(c2)OCO3)CC1 | 96.4
26 | COc1ccc(C2(O)CCN(CCCCOc3ccccc3)CC2)cc1 | 101
27 | OCC1(CCOc2ccccc2)CCN(Cc2cc(Cl)ccc2O)CC1 | 99.6
28 | COc1cccc2cc(C(=O)c3ccc([N+](=O)[O-])cc3)oc12 | 105
29 | CC1COC(=O)C(NNc2ccc(Cl)c(Cl)c2)=N1 (stereo not drawn) | 101
30 | CC(=O)Nc1cccc(-c2nc3ccccc3c(=O)o2)c1 | 113
31 | CC(C)Cc1cc(C(=O)Nc2ccc(F)cc2F)no1 | 101
32 | CC(C)c1nnc(NC(=O)c2cc3cc(Br)ccc3oc2=O)s1 | 99.5
33 | CCCC(=O)Nc1cccc(-c2nc3ccccc3c(=O)o2)c1 | 107
